# Measured values published in PubChem BioAssay AID652115 (Broad Institute, 2013).
# “And” between values parts separate entries of the source, which are not always exact repeats. Equal entries are not always repeated. Screen size: about 330,000 compounds; about 3,800 (1.2%) were called active. Rule as the data show it: active = inhibition above about 15%; inconclusive = no clear call, values can overlap the other calls; inactive = below that. The full list was thinned out, with actives kept by preference. Where a structure was tested more than once in an assay, its records may differ in their call.
# Biological target: NAD-dependent protein deacylase sirtuin-5, mitochondrial (Homo sapiens) (UniProt Q9NXA8)
# Experiment: blockers of sirtuin-5 deacylase activity – biochemical, fluorescence imaging, single point, set 5, primary screen (AID 652115)
# Conditions: Purified SirT5, succinyl-peptide AMC, trypsin-coupled fluorescence; at 15 µM; stronger effect = higher value
# NAD-dependent protein deacylase sirtuin-5, mitochondrial (Homo sapiens), sequence (Q9NXA8 whole entry, looked up): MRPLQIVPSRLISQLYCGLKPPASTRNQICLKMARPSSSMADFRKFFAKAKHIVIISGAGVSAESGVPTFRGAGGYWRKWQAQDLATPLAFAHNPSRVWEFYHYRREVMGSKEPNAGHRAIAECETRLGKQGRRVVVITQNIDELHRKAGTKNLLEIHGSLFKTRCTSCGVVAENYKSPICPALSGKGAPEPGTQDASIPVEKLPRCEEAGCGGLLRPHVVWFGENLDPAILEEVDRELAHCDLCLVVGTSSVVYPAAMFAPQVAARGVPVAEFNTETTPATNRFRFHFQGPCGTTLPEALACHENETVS
row,Compound,inhibition
1,C[C@H]1CN([C@@H](C)CO)C(=O)c2cccc(NC(=O)Nc3ccccc3)c2O[C@H]1CN(C)S(=O)(=O)c1ccc(F)cc1,-1.45% (inactive)
2,Cc1ccc(S(=O)(=O)Nc2ccc3c(c2)CC(=O)N([C@@H](C)CO)C[C@H](C)[C@H](CN(C)Cc2ccc(C(=O)Nc4ccccc4N)cc2)O3)cc1,3.56% (inactive)
3,COc1ccc(S(=O)(=O)Nc2ccc3c(c2)C(=O)N([C@H](C)CO)C[C@H](C)[C@@H](CN(C)Cc2ccc(-c4ccccc4)cc2)O3)cc1,16.6% (active)
4,CN1c2ccc(Br)cc2[C@H]2[C@H](CCN2S(=O)(=O)c2ccc(F)cc2)[C@@H]1CO,0.059% (inactive)
5,COc1ccc(Cl)cc1NC(=O)CN(C)Cc1ccc(OC)c(OC)c1,-4.51% (inactive)
6,C[C@H]1CN([C@@H](C)CO)S(=O)(=O)c2ccc(C#CCN(C)C)cc2O[C@@H]1CN(C)Cc1ccc(F)cc1,-1.1% (inactive)
7,Cc1ccc(S(=O)(=O)N(Cc2cc3ccccc3[nH]c2=O)CC2CCCO2)cc1 (configuration not stated),23.6% (active)
8,C[C@@H]1CN([C@H](C)CO)S(=O)(=O)c2ccc(C#CC3CCCCC3)cc2O[C@H]1CN(C)C(=O)Cc1ccncc1,0.678% (inactive) and -0.925% (inactive) and 15.2% (active)
9,C=C1c2c(Cl)ccc(O)c2C(O)=C2C(=O)[C@]3(O)C(O)=C(C(N)=O)C(=O)[C@@H](N(C)C)[C@@H]3[C@@H](O)C12 (some centres not stated),35.9% (active)
10,C[C@H](CO)N1C[C@H](C)[C@@H](CN(C)S(=O)(=O)c2ccc(F)cc2)Oc2cc(C3=CCCC3)ccc2S1(=O)=O,-0.634% (inactive)
11,O=C(C[C@H]1CC[C@H]2[C@@H](COC[C@@H](O)CN2Cc2ccccc2)O1)N[C@@H]1CCN(Cc2ccccc2)C1,-3.08% (inactive)
12,COc1ccc(C[C@@H]2CCc3cnnn3COC[C@H](c3ccccc3)NC2=O)cc1,2.11% (inactive)
13,COc1cccc(S(=O)(=O)N2C[C@@H](O)COC[C@@H]3O[C@H](CC(=O)N4CCN(C)CC4)CC[C@H]32)c1,-10.1% (inactive)
14,CCc1cccc(NC(=O)O[C@H]2[C@H](OC(=O)Nc3ccccc3-c3ccccc3)[C@H](OC(=O)Nc3ccccc3-c3ccccc3)[C@@H](OC)O[C@@H]2CO)c1,17.1% (active)
15,C[C@H]1CN([C@@H](C)CO)C(=O)c2cc(C#CC3CCCC3)cnc2O[C@@H]1CN(C)C(=O)Cc1ccccn1,0.934% (inactive)
16,CO[C@@H]1CN(C)C(=O)c2cc(NS(=O)(=O)c3cccc(F)c3)ccc2OC[C@@H](C)NC[C@@H]1C,-3.7% (inactive)
17,O=[N+]([O-])c1ccc(N2CCOCC2)cc1,-2.77% (inactive)
18,COCC(=O)Nc1ccc2c(c1)C(=O)N(C)[C@@H]1CC[C@@H](CC(=O)NCC(F)(F)F)O[C@H]1CO2,0.833% (inactive)
19,CC(C)NC(=O)N(C)C[C@H]1Oc2ncc(-c3ccc(C(=O)N(C)C)cc3)cc2C(=O)N([C@H](C)CO)C[C@H]1C,-4.27% (inactive)
20,CCOC(=O)C(C)Oc1cccc2c(=O)n(CC(=O)NCCc3ccc(OC)c(OC)c3)ccc12 (configuration not stated),-3.89% (inactive)
21,CO[C@H]1O[C@H](CO)[C@@H](OC(=O)Nc2ccccc2)[C@H](OC(=O)Nc2ccc3c(c2)OCO3)[C@H]1OC(=O)Nc1ccc2c(c1)OCO2,2.4% (inactive)

row,Compound,inhibition
1,COc1cccc(C(=O)Nc2nc3ccc(S(C)(=O)=O)cc3s2)c1,-3% (inactive)
2,C[C@@H]1CN([C@H](C)CO)C(=O)c2cc(C#CC3CCCC3)cnc2O[C@H]1CN(C)S(C)(=O)=O,-4.07% (inactive)
3,C[C@@H]1CN([C@@H](C)CO)C(=O)c2cc(NC(=O)Nc3cccc4ccccc34)ccc2O[C@@H](C)CCCCO[C@@H]1CN(C)S(=O)(=O)c1ccc(Cl)cc1,18.7% (active)
4,C[C@@H]1CN([C@H](C)CO)C(=O)c2cc(NC(=O)NC3CCCCC3)ccc2O[C@@H](C)CCCCO[C@H]1CN(C)C(=O)Nc1ccccc1,3.67% (inactive)
5,CCC(=O)N1CCCCN2[C@H](CO)[C@@H](c3ccc(-c4cccnc4)cc3)[C@H]2C1,0.057% (inactive)
6,Cc1cccc(OCC(=O)Nc2ccccc2F)c1,-2.03% (inactive)
7,Cc1ccc(N2CC(C(=O)Nc3ccc(S(=O)(=O)N4CCCC4)cc3)CC2=O)cc1C (configuration not stated),-0.84% (inactive)
8,COc1ccccc1NC(=O)CCCc1c[nH]c2ccccc12,-1.4% (inactive)
9,COc1ccc(S(=O)(=O)Nc2cccc3c2O[C@@H](CN(C)Cc2ccc(-c4ccccc4)cc2)[C@H](C)CN([C@H](C)CO)C3=O)cc1,19.6% (active)
10,C[C@@H]1CCCCO[C@@H](CN(C)Cc2ccc(Cl)c(Cl)c2)[C@H](C)CN([C@@H](C)CO)C(=O)c2cc(NS(C)(=O)=O)ccc2O1,11.8% (inactive)
11,C[C@@H]1CN([C@H](C)CO)C(=O)c2cc(NS(=O)(=O)c3ccc(F)cc3)ccc2O[C@H]1CN(C)Cc1ccncc1,-0.686% (inactive)
12,C[C@@H]1CN([C@H](C)CO)S(=O)(=O)c2ccc(/C=C/c3ccccc3)cc2O[C@@H]1CN(C)C(=O)Nc1ccc(F)cc1,0.2% (inactive)
13,CN(C)CC(=O)N[C@H]1CC[C@H](CCNC(=O)Nc2ccc(F)cc2)O[C@H]1CO,-1.16% (inactive)
14,CC(C)CC#Cc1ccc2c(c1)O[C@H](CN(C)C(=O)CC1CC1)[C@@H](C)CN([C@@H](C)CO)S2(=O)=O,31.5% (active)
15,CCCNC(=O)N(C)C[C@H]1Oc2ncc(-c3cccc(C#N)c3)cc2C(=O)N([C@@H](C)CO)C[C@H]1C,0.845% (inactive)
16,COCCCNC(=S)NNC(=O)C(O)(c1ccccc1)c1ccccc1,-5.23% (inactive)
17,COc1ccc(CCNS(=O)(=O)c2ccc(F)cc2)cc1OC,-1.59% (inactive)
18,CC1COc2ccccc2N1C(=O)c1ccc(F)cc1 (configuration not stated),22.7% (active)
19,CC1CCN(C(=S)c2cccc(O)c2)CC1,0.61% (inactive)
20,Cc1ccc(S(=O)(=O)N[C@@H]2CC[C@H](CCn3cc(-c4cccc(F)c4)nn3)O[C@@H]2CO)cc1,-2.4% (inactive)
21,CO[C@H]1CN(C)C(=O)c2cc(NC(=O)C3CC3)ccc2OC[C@H](C)N(C(=O)CN(C)C)C[C@H]1C,0.163% (inactive)
